Source: PubChem BioAssay AID743361 (Molecular Libraries Program, Specialized Chemistry Center, …, 2014)
Active and inactive are the calls of the source. No rule for the calls is given here.

Assay: cell-free Rh123 fluorescence quenching read-out – biochemical, dry powder samples, uHTS hits, counter-screen for mtPTP inhibitor project, dose response (AID 743361)
Conditions: Rhodamine 123 fluorescence quenching counterscreen

| Structure (SMILES) | IC50 |
| --- | --- |
| O=S(=O)(Nc1ccc(CN2CCCCC2)cc1)c1ccc(F)c(Cl)c1 | > 100 µM (inactive) |
| O=C(Nc1cc(Cl)ccc1F)c1cc(-c2cccc(O)c2)on1 | > 100 µM (inactive) |
| COc1ccc(NC(=O)c2cc(Cl)cc(Cl)c2OC)cc1 | > 100 µM (inactive) |
| CCCc1cc(C(=O)Nc2c(F)cc(F)cc2Br)no1 | > 100 µM (inactive) |
| Cc1ccc(NC(=O)c2cc(-c3cccc(O)c3)on2)cc1Cl | > 100 µM (inactive) |
| CCc1ccccc1NC(=O)c1cc(-c2ccccc2)on1 | > 100 µM (inactive) |
| COc1ccc(Cl)cc1C(=O)Nc1ccc(N2CCN(C)CC2)cc1 | > 100 µM (inactive) |
| COc1ccc(Cl)cc1C(=O)Nc1ccc(CCN2CCNCC2)cc1 | > 100 µM (inactive) |
| Cc1cc(NC(=O)c2ccc(-n3cnnc3)cc2)no1 | > 100 µM (inactive) |
| COc1ccccc1C(=O)Nc1ccc(CN2CCCCC2)cc1 | > 100 µM (inactive) |
| COc1ccccc1C(=O)Nc1ccc(C(=O)N2CCCCC2)cc1 | > 100 µM (inactive) |
| O=C(Nc1ccc(CN2CCCCC2)cc1)c1cc(OCc2ccccc2)ccc1Cl | 76.2 µM (active) |
| COc1ccc(Cl)c(C(=O)Nc2ccc(CCN3CCCCC3)cc2)c1 | > 100 µM (inactive) |
| COc1ccc(Cl)cc1S(=O)(=O)Nc1ccc(CN2CCCCC2)cc1 | > 100 µM (inactive) |
| COc1ccc(Cl)cc1C(=O)Nc1cccc(CN2CCN(C(=O)OC(C)(C)C)CC2)c1 | 73.5 µM (active) |
| CN1CCN(c2ccc(NS(=O)(=O)c3ccc(F)c(Cl)c3)cc2)CC1 | > 100 µM (inactive) |
| COc1ccc(Cl)c(C(=O)Nc2ccc(CCN3CCN(C)CC3)cc2)c1 | > 100 µM (inactive) |
| COc1ccc(Cl)cc1C(=O)Nc1ccc(N2CCOCC2)cc1 | > 100 µM (inactive) |
| O=C(Nc1cccc(Cl)c1)c1cc(-c2cccc(O)c2)on1 | > 100 µM (inactive) |
| CN1CCN(c2ccccc2NC(=O)c2ccc(OCc3ccccc3)cc2)CC1 | > 100 µM (inactive) |
| COc1cccc(-c2cc(C(=O)Nc3cc(Cl)ccc3C)no2)c1 | > 100 µM (inactive) |
| COc1ccc(C(=O)CCN2CCCC(C)C2)cc1 (stereo not given) | > 100 µM (inactive) |
| COc1ccc(Cl)cc1S(=O)(=O)Nc1ccc(N2CCN(C)CC2)cc1 | > 100 µM (inactive) |
| CCCc1cc(C(=O)Nc2ccc(Br)cc2)no1 | > 100 µM (inactive) |
| CN1CCN(Cc2ccc(NS(=O)(=O)c3cccc(Cl)c3)cc2)CC1 | > 100 µM (inactive) |
| O=C(Nc1ccc(CN2CCCCC2)cc1)c1cccc(Cl)c1 | > 100 µM (inactive) |
| CN1CCN(Cc2ccc(NS(=O)(=O)c3cc(Cl)cc(Cl)c3)cc2)CC1 | > 100 µM (inactive) |
| O=C(Nc1ccc(N2CCCCC2)cc1)c1cccc(OCc2ccccc2)c1 | > 100 µM (inactive) |
| O=S(=O)(Nc1ccc(CCN2CCCCC2)cc1)c1cccc(Cl)c1 | > 100 µM (inactive) |
| COc1ccc(Cl)cc1C(=O)Nc1ccc(N2CCCCC2)cc1 | > 100 µM (inactive) |
